Screens as filed in PubChem.
Eya2 inh: Eya2 (human) phosphatase inhibition. O00167. recombinant Eya2, OMFP fluorescence dephosphorylation (OMFP is methylfluorescein phosphate). Potency, µM (series often up to 76.9 µM), actives largely listed as inhibitors. hit rate 0.006% among 330,000
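Eya2 protein (added as 0.2 uM solution) was preincubated with compound for 10 min at ambient temperature in 50 mM HEPES pH 7.5, 50 mM NaCl, 5 uM MgCl2, 0.05% BSA, 1 mM DTT. OMFP (added at 50 uM) then reacted 10 min; fluorescence read at 485/525 nm.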
Integrin act MD: integrin-mediated muscular dystrophy alleviation activation. AID 624291. hit rate 0.064% among 350,000. Potency, µM (series often up to 38.3 µM), usual class: activators. alpha7betagal myoblasts, beta-gal FDG fluorescence, 48 h; note: nearly all actives have a fitted effect of over 60% in size
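Alpha7betagal+/- myoblasts (passage 13) were plated 16-24 hr, then exposed to compounds (1:260 dilution of DMSO stock) for 48 hours at 37C. After MPER lysis, β-galactosidase reporter activity was read as FDG fluorescence (ex 480/em 540) after 30 minutes.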
TSHR antag: antagonists of human thyroid stimulating hormone receptor. hit rate 0.2% among 330,000. activity change, negative = inhibition, % at 11.5 µM. AID 504810. P16473. TSHR-expressing cells, TSH-stimulated cAMP HTRF, 2 h; stronger effect = lower value;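 active = activity change below a set negative limit, meaning inhibition stronger than a set level, cut at about -70% in these data; inconclusive = activity change between two set negative limits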
Target sequence (P16473 whole entry, looked up): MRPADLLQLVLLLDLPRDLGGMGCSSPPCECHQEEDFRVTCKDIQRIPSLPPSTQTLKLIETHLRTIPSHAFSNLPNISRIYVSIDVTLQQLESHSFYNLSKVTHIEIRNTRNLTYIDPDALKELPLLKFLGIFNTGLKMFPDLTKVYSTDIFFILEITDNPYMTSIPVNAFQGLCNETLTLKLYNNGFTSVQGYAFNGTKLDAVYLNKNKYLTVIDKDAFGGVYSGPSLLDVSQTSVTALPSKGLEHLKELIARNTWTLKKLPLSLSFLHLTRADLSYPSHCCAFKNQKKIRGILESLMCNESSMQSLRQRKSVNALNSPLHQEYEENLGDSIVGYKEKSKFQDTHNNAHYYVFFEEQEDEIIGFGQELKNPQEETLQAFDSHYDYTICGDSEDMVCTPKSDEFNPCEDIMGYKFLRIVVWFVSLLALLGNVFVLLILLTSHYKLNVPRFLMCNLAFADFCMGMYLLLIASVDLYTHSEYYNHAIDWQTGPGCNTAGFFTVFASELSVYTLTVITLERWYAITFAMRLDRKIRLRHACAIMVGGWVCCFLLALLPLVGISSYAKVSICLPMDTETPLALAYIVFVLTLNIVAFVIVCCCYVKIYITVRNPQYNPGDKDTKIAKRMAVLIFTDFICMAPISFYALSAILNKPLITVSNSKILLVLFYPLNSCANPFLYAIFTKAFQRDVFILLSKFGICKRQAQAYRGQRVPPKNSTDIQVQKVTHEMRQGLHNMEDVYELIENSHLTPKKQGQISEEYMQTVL
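Read-out is FRET at 665 nm (cryptate excitation 337 nm) from a cryptate-tagged anti-cAMP antibody, competed by cell cAMP against cAMP-d2. Compounds are tested on freshly harvested TSHR cells challenged with 4nM TSH (EC80) for 2 hours at 37 deg C.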
TCR act: activators of T cell receptors; primary human leukocytes, anti-CD3, IL-2 HTRF, 48 h; Potency, µM (series often up to 9.22 µM), hits mostly activators; 330,000 tested, under 10 active
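IL-2 release read by HTRF sandwich (Eu cryptate donor, d2 acceptor, 665 nm emission) after 48 hr exposure of primary human leukocytes to compound together with anti-CD3 beads in the absence of co-stimulatory signals.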
Each line names hits and unclear results; the compound was inactive in the other large screens. Shown are actives, neighbours in structure and some others; about 0.24% of the full set was active somewhere. Unless noted, calls come from the whole dose curve; as a rule, active = well fitted curve in the direction sought with a large enough effect; inconclusive = small, poorly fitted or top-dose-only effect, or another doubt; inactive = no such curve, though single readings can be large; an effect the other way counts as inactive or inconclusive.

Cc1c(C(=O)N2CCN(c3ncccn3)CC2)oc2ccc(Cl)cc12	none
O=C(Nc1ccccc1F)c1ccc([N+](=O)[O-])s1	Integrin act MD 13µM
CCC(/C=C1\Sc2ccc(OC)cc2N1CCO)=C\c1sc2ccc(OC)cc2[n+]1CCO	TCR act 13µM
CCCc1cc2c(cc1NC(=O)c1ccco1)OCO2	none
O=C(CCNC(=O)c1ccc([N+](=O)[O-])cc1)NCc1ccco1	none
Cc1ccc(NCc2nnc(SCC(=O)Nc3nnc(C)s3)n2C)cc1	Integrin act MD 10µM
COc1cc(C(C(=O)NCc2ccccc2)N(C(=O)c2snc(C(N)=O)c2N)C2CCCC2)cc(OC)c1OC (stereo not drawn)	TSHR antag -108.3
CC12CCC(=O)N1C(C(=O)Nc1ccc(SC(F)F)cc1)CS2 (stereo not drawn)	none
CCCC[C@]12Cc3ccccc3C(O1)c1c(c3ccccc3oc1=O)O2	none (no result: Integrin act MD, TSHR antag, TCR act)
Cn1cccc1C(=O)NC(=O)COC(=O)c1ccc(S(C)(=O)=O)c([N+](=O)[O-])c1	none
CCOc1ccc(/C=C/C(=O)c2cc(Br)ccc(=O)c2O)cc1	TSHR antag inconclusive
C/C(=C\C(=O)c1ccccc1)Nc1ccc(Br)c(Cl)c1	Integrin act MD 11.2µM
COc1cccc(-c2cc(C(=O)Nc3cc(C)n(Cc4ccc(Cl)cc4)n3)no2)c1	TSHR antag -73.6
O=C(O)c1n[nH]c2c1CC(C1CCCCC1)CC2 (stereo not drawn)	none
CCC(/C=C1\Sc2ccc(OC)cc2N1CC)=C\c1sc2ccc(OC)cc2[n+]1CCCS(=O)(=O)[O-]	none
CC(=O)c1ccc(N(C(=O)CNC(=O)c2ccco2)C(C(=O)NC2CCCC2)c2ccncc2)cc1 (stereo not drawn)	TSHR antag -93
COC(=O)c1cc(-c2c[nH]c3ccccc23)n[nH]1	TSHR antag -86
Oc1ccc(CNc2cccc(F)c2F)c2cccnc12	none (no result: Integrin act MD, TCR act)
N#C/C(=C\c1ccc(Oc2ccc(C(F)(F)F)cc2[N+](=O)[O-])cc1)c1nc2ccccc2[nH]1	TSHR antag -70.9
CC(=O)O[C@]1(C(C)=O)CC[C@H]2[C@@H]3C=C(C)C4=CC(=O)CC[C@@H]4[C@H]3CC[C@@]21C	none (no result: Integrin act MD)
COc1ccccc1NC(=O)c1ccccc1NS(=O)(=O)c1cccs1	none
CCc1ccc(/C=C/C(=O)c2cc(Br)ccc(=O)c2O)cc1	TSHR antag -87.2
CCc1ccc(Sc2cc(C(=O)NCCN3CCOCC3)c3ccccc3n2)cc1	Integrin act MD 11.2µM
COc1ccc(N2CCCC2)c(NC(=O)c2ccc([N+](=O)[O-])o2)c1	Integrin act MD 7.9µM
Cc1cccc(-c2ccc3ncnc(NCc4cccc(F)c4)c3c2)c1	none (no result: Integrin act MD, TCR act)
Cn1cnc(S(=O)(=O)Nc2ccc(Cl)c(C(F)(F)F)c2)c1	none
COc1ccc(CN2CCNC(=O)C2CC(=O)NCCc2c[nH]c3ccccc23)c(OC)c1 (stereo not drawn)	Integrin act MD 10µM
Cc1cc(-c2ccc(N=Nc3c(S(=O)(=O)O)cc4cc(S(=O)(=O)O)cc(N)c4c3O)c(C)c2)ccc1N=Nc1c(S(=O)(=O)O)cc2cc(S(=O)(=O)O)cc(N)c2c1O	Eya2 inh inconclusive, TSHR antag -155 (no result: Integrin act MD, TCR act)
Cn1c(=O)c([N+](=O)[O-])c(Cl)c2ccccc21	TSHR antag -82.6
CC(=O)N1c2ccc(S(=O)(=O)NCCC(=O)Nc3ccc(C)c(Cl)c3)cc2CC1C (stereo not drawn)	none
CN(CC(=O)Nc1ccccc1Cl)C(=O)COC(=O)c1nc(Cl)c(Cl)c(Cl)c1Cl	TSHR antag -89
Cc1cccc(-c2csc(N3CCC(C(N)=O)CC3)n2)c1	none (no result: Eya2 inh, Integrin act MD, TCR act)
COc1ccc(-n2nc(C(=O)NCC(=O)Nc3cc(OC)c(OC)c(OC)c3)c3ccccc3c2=O)cc1OC	TSHR antag -117.5
CC(C)(C)OC(=O)NCCc1nnc(S(=O)(=O)Cc2ccc(Cl)cc2Cl)o1	TSHR antag -78.1
CCC(=O)NC1=C(Cl)C(=O)C(NC(=O)CC)=C(Cl)C1=O	TSHR antag -85.9
O=C(NCCC1=CCCCC1)C(=O)NCC1OCCCN1S(=O)(=O)c1ccccc1 (stereo not drawn)	TSHR antag -90.4
CC(=O)N1c2ccc(S(=O)(=O)NCCC(=O)Nc3ccc(F)cc3)cc2CC1C (stereo not drawn)	none
O=C(Nc1cccc2ccccc12)c1ccc([N+](=O)[O-])s1	none
O=C(NC1CCCCC1)c1sc(=S)n2c1[nH]c(=O)c1ccccc12	TSHR antag -83.4
CCCN1CCC(=O)N([C@H](CN=[N+]=[N-])CC(C)C)CC1	none
COc1ccccc1N(C)S(=O)(=O)c1ccc(C(=O)N(C)Cc2cccc(F)c2)cc1	none (no result: Eya2 inh, TSHR antag, TCR act)
CCOc1ccc(N(CC(=O)NCc2ccc(F)cc2)C(=O)CCC(=O)Nc2nccs2)cc1	TSHR antag -94.6
CCc1ccc(N(C(=O)c2snc(C(N)=O)c2N)C(C(=O)NC2CCCC2)c2ccco2)cc1 (stereo not drawn)	Integrin act MD 2.51µM
O=C1C(Cl)=C(Nc2ccccc2)C(=O)c2ccccc21	none
Cc1cc(SCc2ccc([N+](=O)[O-])cc2)nc(=O)[nH]1	Integrin act MD inconclusive, TSHR antag -138
C=CCn1cc(C(=O)NCCCOCC)c(=O)c2cc(S(=O)(=O)N(CC)CC)ccc21	none
CCCCN(Cc1ccccc1)c1ncnc2nc[nH]c12	TSHR antag -70.3
O=C(c1ccoc1)N1CCN(c2cc(-c3cccnc3)nc3cc(-c4cccc(Cl)c4)nn23)CC1	none (no result: Eya2 inh, TSHR antag, TCR act)
O=C(CSc1nncs1)N1c2ccccc2Sc2ccccc21	TSHR antag -71
CC1=CC(=O)C(C(C)C)=C/C1=N/OS(=O)(=O)c1ccccc1	TSHR antag -98
CCOc1ccc(CCNC(=O)c2ccc3c(=O)[nH]c4c(C(=O)NC(C)C)sc(=S)n4c3c2)cc1	TSHR antag -85.5
CS(=O)(=O)N(Cc1ccc(C(=O)NC2CCCC2)cc1)c1ccccc1	Integrin act MD 10µM
COc1ccccc1OCC(=O)N/N=C1/C=C(C)CC1	Integrin act MD 10µM
Cc1c(C)c2ccc(OCC(=O)NCCCN3CCCC3=O)cc2oc1=O	Integrin act MD inconclusive
COc1ccc(OC)c(CN2CCN(C(=O)c3cccc(S(=O)(=O)N(C)c4ccccc4)c3)CC2)c1	none (no result: Eya2 inh, TSHR antag, TCR act)
O=C(CSc1ccccn1)Nc1cccc2ccccc12	TSHR antag -116
COc1ccccc1N1CCN(C(=O)CCCN2C(=O)c3cccc4cccc(c34)C2=O)CC1	TSHR antag -72.2
C[C@H](NC(=O)Nc1cccc(Br)c1)C(=O)O	none
COc1ccc(OC)c(-c2cc(C(=O)Nc3cc(C)n(Cc4ccc(Cl)cc4)n3)no2)c1	none
O=C(/C=C/c1ccccc1)OCC(=O)c1c[nH]c2ccccc12	none
CCOc1ccc(NS(=O)(=O)c2cccc(C(=O)N3CCN(C/C=C/c4ccccc4)CC3)c2)cc1	none (no result: Eya2 inh, TSHR antag)
CC(=O)c1ccc(N2CCN(C(=O)C3CCN(S(=O)(=O)c4cccs4)CC3)CC2)cc1	none
O=[N+]([O-])c1ccc(N=Nc2ccc(O)cc2O)cc1	TSHR antag -74.0
COc1ccccc1N1C(=O)c2cccc3c(Cl)ccc(c23)C1=O	TSHR antag -98.1
